Measurements: PubChem BioAssay AID1863 (Southern Research Specialized Biocontainment Screening …, 2009)
Several values for one entry are separate records, joined by “and”; a condition that tells them apart may be missing. Equal values may be shown once. The campaign covered roughly 300,000 compounds. About 480 (0.16%) were called active.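 The calls were made as follows: active = inhibition over 29.93%, a cutoff 3 SD above the screen mean, later confirmed by dose response; inconclusive = inhibition over 29.93% but no dose response follow-up; inactive = inhibition at most 29.93% or unconfirmed.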 Only a sample is shown. Entries with a potency or affinity are not part of this list.

experiment: inhibitors of PhoP regulon expression, primary screen, Salmonella Typhimurium, GFP reporter (AID 1863);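 also: 0% = low Mg2+ inducing control and 100% = high Mg2+ repressing control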; settings: S. Typhimurium PhoP-regulated promoter GFP reporter, 4 h; at 50 µM; active compounds read high

Compound	inhibition
Cn1c(SCC2CCCCC2)nnc1-c1ccncc1	7.51% (inactive)
CC(NC(=O)c1cc2cc(F)ccc2[nH]1)c1ccccc1 (stereo not given)	5.36% (inactive)
COc1ccc(Cl)cc1NC(=O)C/C(C)=N/NC(=O)COc1ccc(C)cc1	4.2% (inactive)
Cc1ccc(C(=O)OC(C)C(=O)NC2CCCCC2C)cc1S(=O)(=O)N1CCOCC1 (stereo not given)	-5.67% (inactive)
CCCCC(=O)N1CCN(c2nc3ccc(OCC)cc3s2)CC1	10.3% (inactive)
CN1CCc2c(sc(NC(=O)C3CCCN3S(=O)(=O)c3ccc(Cl)s3)c2C(N)=O)C1 (stereo not given)	-7.52% (inactive)
CCOc1ccc(N(CC(=O)NCCc2ccccc2)C(=O)c2csnn2)cc1	2.07% (inactive)
Cc1ccc(-n2nc3ccc(N)cc3n2)cc1Cl	0.05% (inactive)
O=C(O)COCC(=O)NCc1nc(-c2ccc(C(F)(F)F)cc2)no1	-3.89% (inactive)
CC1c2ccsc2CCN1S(=O)(=O)c1ccccc1 (stereo not given)	5.29% (inactive)
COc1cc2c(cc1OC)C(COc1ccc([N+](=O)[O-])cc1)NCC2 (stereo not given)	5.02% (inactive)
CC1CCCN(C(=S)NCc2ccccc2)C1 (stereo not given)	4.83% (inactive)
CC1CCN(c2c(NCC3CCC(C(=O)NCc4ccccc4)CC3)c(=O)c2=O)CC1 (stereo not given)	-6.12% (inactive)
Cc1ccc(CCNS(=O)(=O)c2cc(Br)cnc2N)cc1	1.18% (inactive)
CC1CCCCC1NC(=O)C1CCN(C(=O)c2sccc2-n2cccc2)CC1 (stereo not given)	6.9% (inactive)
COC(=O)COC(=O)c1ccc(O)cc1	-6.41% (inactive)
Cc1ccc(-c2nc(CS(=O)(=O)CC(=O)N3CCc4ccccc4C3)c(C)o2)cc1	8.69% (inactive)
CC1CCC(C(C)C)C(OC(=O)Cn2c(-c3ccccc3)[n+](C)c3ccccc32)C1 (stereo not given)	-8.38% (inactive) and 13.1% (inactive)
COc1ccc(-c2n(CC(=O)OC3CC(C)CCC3C(C)C)c3ccccc3[n+]2C)cc1 (stereo not given)	-3.97% (inactive)
CC1CCC(C(C)C)C(OC(=O)Cn2c(-c3ccc(Br)cc3)[n+](C)c3ccccc32)C1 (stereo not given)	10% (inactive) and 1.48% (inactive)
Cc1ccccc1OCc1n(CC(=O)OC2CC(C)CCC2C(C)C)c2ccccc2[n+]1C (stereo not given)	6.3% (inactive)
Cc1cccc(OCc2n(CC(=O)OC3CC(C)CCC3C(C)C)c3ccccc3[n+]2C)c1 (stereo not given)	15.1% (inactive)
CC1CCC(C(C)C)C(OC(=O)Cn2c(-c3ccc(F)cc3)[n+](C)c3ccccc32)C1 (stereo not given)	4.57% (inactive)

Compound	inhibition
COc1cccc(N2CCN(C(=O)CN(C)S(=O)(=O)c3ccc4c(c3)c(=O)n(C)c(=O)n4C)CC2)c1	3.8% (inactive)
CCN(CC)c1ccc(NC(=O)CCNC(=O)c2ccco2)cc1	17.8% (inactive)
COc1ccc(CNC(=O)COC(=O)CCOc2ccc(C)cc2)cc1OC	-1.68% (inactive)
CN(Cc1cn(C)c2ccccc12)C(=S)Nc1cc(F)cc(F)c1	-1.37% (inactive)
COc1ccc(CCN2CC(C(=O)NCCc3ccccc3)CC2=O)cc1OC (stereo not given)	6.87% (inactive)
CCN1CCN(C(=O)c2cnn3c(C(F)F)cc(-c4ccc(C)cc4)nc23)CC1	7.14% (inactive)
COc1ccc(S(=O)(=O)N2CC(C)N(C(=O)N(C)C)C2C)cc1 (stereo not given)	-6.03% (inactive)
COc1ccc(-n2cnnc2SCC(=O)Nc2ccccc2F)cc1	-6.73% (inactive)
CCOc1ccccc1NC(=O)CSc1nnc(CNC(=O)c2c(F)cccc2Cl)o1	1.66% (inactive)
COc1ccc(NC(=O)COc2ccc(/C=N/n3c(C)nnc3C)cc2OC)cc1	-10.3% (inactive)
COC(=O)Nc1ccc(S(=O)(=O)N2CCCCCC2)cc1	-7.01% (inactive)
Cc1ccc(C)c(N(CC(=O)NC(C)C)C(=O)CCC(=O)Nc2ccccn2)c1	-3.9% (inactive)
COCC1=C(C(=O)OC(C)OC(=O)OC(C)C)N2C(=O)[C@@H](NC(=O)/C(=N\OC)c3csc(N)n3)[C@H]2SC1 (stereo not given in full)	-12.3% (inactive)
CO/N=C(\C(=O)N[C@@H]1C(=O)N2C(C(=O)O)=C(COC(N)=O)CS[C@H]12)c1ccco1	4.28% (inactive)
O=S(=O)(N/N=C/c1ccc(N2CCOCC2)cc1)c1ccc(Br)cc1	-5.5% (inactive)
Cc1nn2c(-c3ccccc3)ccnc2c1Br	0.66% (inactive)
CCc1ccc(S(=O)(=O)/N=C2\C=C(Nc3ccc(O)cc3)C(=O)c3ccccc32)cc1	15.4% (inactive)
Cc1ccc(S(=O)(=O)/N=C2/C=C(Sc3ncn[nH]3)C(=O)c3ccccc32)c(C)c1	192% (inactive)
CCc1ccc(S(=O)(=O)/N=C2\C=CC(=O)c3ccccc32)cc1	3.04% (inactive)
Cc1ccc(S(=O)(=O)/N=C2/C=C(C3C(=O)CC(C)(C)CC3=O)C(=O)c3ccccc32)cc1	8.77% (inactive)
CCOC(=O)c1cn(Cc2ccccc2)c(C(=O)OC(C)(C)C)c1O	2.15% (inactive)
CN(CC(=O)Nc1ccccc1Br)C(=O)c1ccc(COc2ccccc2)cc1	1.64% (inactive)
O=C(O)c1cc2ccc3cccc4ccc(c1)c2c34	7.13% (inactive)

Compound	inhibition
Oc1cccc2cc3cccc(O)c3c(O)c12	5.42% (inactive)
CC(=O)NC12CC3CC(C1)CC(C(=O)Nc1nccs1)(C3)C2	-6.86% (inactive)
O=C(COc1ccc(Cl)cc1)Nc1ccc(C(=O)O)cc1NC(=O)COc1ccc(Cl)cc1	-0.41% (inactive)
COc1cc(/C=C/C(=O)N(C)c2ccccc2C(=O)O)cc(OC)c1OC	-9.48% (inactive)
CC(C)(C)c1cc(NCCCn2ccnc2)n2ncc(-c3ccccc3)c2n1	-5.57% (inactive)
CC(C)Nc1cc(C(C)(C)C)nc2c(-c3ccccc3)cnn12	1.4% (inactive)
C[C@@H]1CN(Cc2nc(-c3cccs3)no2)C[C@H](C)O1	17.7% (inactive)
COc1ccc(CC2NCCC3(O)CCCCC23)cc1 (stereo not given)	-4.79% (inactive)
CCOc1ccc(C(=O)Nc2ccc(C(=O)N3CCOCC3)cc2)c(OCC)c1	2.54% (inactive)
CCCCC(CC)CNC(=O)C1CC=CCC1C(=O)O (stereo not given)	-4.78% (inactive)
Cc1cc2oc(C(=O)Nc3ccc(S(N)(=O)=O)cc3)c(C)c2cc1Cl	0.34% (inactive)
COC(=O)c1ccc(Nc2c([N+](=O)[O-])ccc3nonc23)cc1	-2.08% (inactive)
Cc1ccc(S(=O)(=O)N(C)C)cc1NC(=O)COC(=O)COc1ccc2c(c1)CCC2	-2.74% (inactive)
Cc1cc(Nc2ccccc2O)c2ccccc2n1	8.86% (inactive)
Cc1cccc(Nc2nc3ccccc3s2)c1C	6.62% (inactive)
Cc1cc(Nc2ccccc2)nc2cc(O)ccc12	60.3% (inactive)
Cc1cc(N2CCC(C)CC2)nc2cccc(O)c12	11.4% (inactive)
CCOc1ccc(NC(=O)CSc2nc3cccnc3n2CCOC)cc1	8.6% (inactive)
O=C(NC(=S)N1CCN(C/C=C/c2ccccc2)CC1)c1cccnc1	-1.23% (inactive)
Cc1cc(C)n(-c2nc(NCCCN(C)C)c3c4c(sc3n2)CCCC4)n1	-3.42% (inactive)
Cc1cc(C)n(-c2nc(NCCO)c3c4c(sc3n2)CCCC4)n1	1.98% (inactive)
Cn1cc(C(=O)NCc2cccnc2)c(=O)c2cc(S(=O)(=O)N3CCCCCC3)ccc21	1.24% (inactive)
CS(=O)(=O)N(Cc1ccc(C(=O)NCCSCc2ccco2)cc1)c1ccccc1	-4.62% (inactive)

Compound	inhibition
Cc1cccc(N2CCN(C(=O)c3ccnn3C)CC2)c1C	0.84% (inactive)
COCCNCC(O)CON=C1c2ccccc2-c2ccccc21 (stereo not given)	-2.34% (inactive)
CC(C)(C)NCC(O)CON=C1c2ccccc2-c2ccccc21 (stereo not given)	-0.28% (inactive)
Cc1n[nH]c(=S)n1-c1cccc(Cl)c1	-6.91% (inactive)
CCN(CC)CCCNC(=O)c1cn(CC)c2cc(N3CCN(C(=O)c4ccco4)CC3)c(F)cc2c1=O	14.4% (inactive)
CCn1cc(C(=O)NCc2ccc3c(c2)OCO3)c(=O)c2cc(F)c(N3CCN(C)CC3)cc21	6.63% (inactive)
CCN(CC)CCNC(=O)c1cn(CC)c2cc(N3CCN(C)CC3)c(F)cc2c1=O	25.1% (inactive)
CC1(C)S/C(=N/N=C/c2cccs2)NC1=O	0.99% (inactive)
Cc1ccc(C)c(N2CCN(c3ccc([N+](=O)[O-])cn3)CC2)c1	1.13% (inactive)
Cn1c(CNC(=O)c2ccc3c(c2)OCO3)nnc1SCC(=O)Nc1ccc(F)cc1	2.02% (inactive)
COc1ccc(Br)cc1CN(C)C(=O)c1ccccc1OCc1c(C)noc1C	-8.01% (inactive)
Cc1ccc(N(CC(=O)NC2CCCCC2)S(=O)(=O)c2c(C)noc2C)cc1	6.34% (inactive)
CC(C)(CO)NCc1c(OCc2ccc(Cl)cc2)ccc2ccccc12	-7.49% (inactive)
CC(O)CNCCNCc1c(OCc2ccccc2)ccc2ccccc12 (stereo not given)	32.8% (inactive)
COc1ccc(S(=O)(=O)N2CCC(NC(=O)C3CCCCC3)CC2)cc1	4.35% (inactive)
Cc1ccc(-c2ccc(=O)n(CC(=O)NCc3ccco3)n2)cc1	6.56% (inactive)
COc1ccc(NC(=O)C2CCN(S(=O)(=O)c3ccc(OC)c(OC)c3)CC2)c(OC)c1	5.61% (inactive)
CCOC(=O)c1cnc(-c2ccccc2O)nc1Cl	3.92% (inactive)
CCOC(=O)C(=O)Nc1ccccc1C(=O)OCC	9.09% (inactive)
C[C@@H]1CC=C[C@H]2[C@H]1C(=O)N(Cc1ccccc1)[C@H]2c1ccc(-c2ccc(F)cc2)cc1F	-3.92% (inactive)
Cc1cc(C)c2[nH]c(=O)c(C(c3nnnn3CC3CCCO3)N3CCCC(C)C3)cc2c1 (stereo not given)	-1.81% (inactive)
